Results: PubChem BioAssay AID1159580 (chemical genetic matrix, 2015)
In all, about 5,500 compounds went through this assay and about 2,000 (36%) were called active. Inconclusive results (about 18%) are left out. No stated cut-off is given here; in the data, active means normalized growth mostly below about 0.91 (no sharp cut-off); inconclusive means no clear call, values can overlap the other calls; inactive means mostly above about 0.92. The list shows a part of the results.

Test: chemical genetic growth profiling, strain panel (AID 1159580);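 further: tested at 20 µM; growth read once vehicle control cultures reached saturation at 30 °C; 1 = growth at the plate median or of vehicle wells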
Settings: growth OD

Measured: normalized growth

CCC(N)C(O)c1ccc(O)c(O)c1 (configuration not stated)
inactive: S. cerevisiae deletion strains, locus YJR075W, strain HOC1, stronger effect = lower value 1.01 | S. cerevisiae deletion strains, locus YKL009W, strain mrt4, stronger effect = lower value 0.996 | S. cerevisiae deletion strains, locus YKL068W, stronger effect = lower value 0.993 | S. cerevisiae deletion strains, locus YKL085W, strain MDH1 (second series), stronger effect = lower value 0.985 | S. cerevisiae deletion strains, locus YKL085W, strain MDH1, stronger effect = lower value 0.985 | S. cerevisiae deletion strains, locus YKL160W, strain elf1, stronger effect = lower value 0.999 | S. cerevisiae deletion strains, locus YKL190W, strain CNB1, stronger effect = lower value 1.01 | S. cerevisiae deletion strains, locus YKR001C, strain vps1, stronger effect = lower value 0.99 | S. cerevisiae deletion strains, locus YKR026C, strain gcn3, stronger effect = lower value 0.973 | S. cerevisiae deletion strains, locus YKR091W, strain srl3, stronger effect = lower value 0.993 | S. cerevisiae deletion strains, locus YLL001W, strain dnm1, stronger effect = lower value 1 | S. cerevisiae deletion strains, locus YLL026W, stronger effect = lower value 0.984 | S. cerevisiae deletion strains, locus YLL041C, strain sdh2, stronger effect = lower value 1 | S. cerevisiae deletion strains, locus YLR027C, strain aat2, stronger effect = lower value 0.988 | S. cerevisiae deletion strains, locus YLR039C, strain RIC1, stronger effect = lower value 1.06 | S. cerevisiae deletion strains, locus YLR058C, strain SHM2, stronger effect = lower value 1.02 | S. cerevisiae deletion strains, locus YLR102C, strain apc9, stronger effect = lower value 0.983 | S. cerevisiae deletion strains, locus YLR113W, strain HOG1, stronger effect = lower value 0.998 | S. cerevisiae deletion strains, locus YLR221C, strain rsa3, stronger effect = lower value 1 | S. cerevisiae deletion strains, locus YLR258W, strain gsy2, stronger effect = lower value 0.993 | S. cerevisiae deletion strains, locus YLR262C, strain YPT6 (second series), stronger effect = lower value 0.996 | S. cerevisiae deletion strains, locus YLR262C, strain YPT6, stronger effect = lower value 1.05 | S. cerevisiae deletion strains, locus YLR268W, strain sec22, stronger effect = lower value 0.928 | S. cerevisiae deletion strains, locus YLR320W, strain mms22, stronger effect = lower value 0.99 | S. cerevisiae deletion strains, locus YLR330W, strain CHS5, stronger effect = lower value 1.01 | S. cerevisiae deletion strains, locus YLR342W, strain FKS1 (second series), stronger effect = lower value 0.989 | S. cerevisiae deletion strains, locus YLR342W, strain FKS1, stronger effect = lower value 0.995 | S. cerevisiae deletion strains, locus YLR357W, strain rsc2, stronger effect = lower value 0.979 | S. cerevisiae deletion strains, locus YLR370C, strain arc18, stronger effect = lower value 0.989 | S. cerevisiae deletion strains, locus YLR371W, strain rom2, stronger effect = lower value 0.977 | S. cerevisiae deletion strains, locus YLR384C, strain iki3, stronger effect = lower value 0.997 | S. cerevisiae deletion strains, locus YLR418C, strain cdc73, stronger effect = lower value 1.01 | S. cerevisiae deletion strains, locus YML016C, strain PPZ1, stronger effect = lower value 1.01 | S. cerevisiae deletion strains, locus YML032C, strain rad52, stronger effect = lower value 0.972 | S. cerevisiae deletion strains, locus YML120C, strain ndi1, stronger effect = lower value 1.01 | S. cerevisiae deletion strains, locus YML124C, strain tub3, stronger effect = lower value 0.991 | S. cerevisiae deletion strains, locus YMR058W, strain fet3, stronger effect = lower value 0.987 | S. cerevisiae deletion strains, locus YMR078C, strain ctf18, stronger effect = lower value 0.977 | S. cerevisiae deletion strains, locus YMR125W, strain sto1, stronger effect = lower value 0.964 | S. cerevisiae deletion strains, locus YMR129W, stronger effect = lower value 1 | S. cerevisiae deletion strains, locus YMR205C, strain PFK2, stronger effect = lower value 0.97 | S. cerevisiae deletion strains, locus YMR223W, strain ubp8, stronger effect = lower value 1.02 | S. cerevisiae deletion strains, locus YMR231W, strain pep5, stronger effect = lower value 0.996 | S. cerevisiae deletion strains, locus YMR263W, strain SAP30, stronger effect = lower value 1.01 | S. cerevisiae deletion strains, locus YMR307W, strain GAS1, stronger effect = lower value 1.01 | S. cerevisiae deletion strains, locus YNL067W, strain RPL9B, stronger effect = lower value 0.993 | S. cerevisiae deletion strains, locus YNL071W, strain lat1, stronger effect = lower value 0.991 | S. cerevisiae deletion strains, locus YNL128W, strain TEP1, stronger effect = lower value 1.02 | S. cerevisiae deletion strains, locus YNL153C, strain GIM3, stronger effect = lower value 0.985 | S. cerevisiae deletion strains, locus YNL183C, strain NPR1, stronger effect = lower value 0.968 | S. cerevisiae deletion strains, locus YNL209W, strain ssb2, stronger effect = lower value 1 | S. cerevisiae deletion strains, locus YNL233W, strain BNI4, stronger effect = lower value 0.992 | S. cerevisiae deletion strains, locus YNL248C, strain rpa49, stronger effect = lower value 1.01 | S. cerevisiae deletion strains, locus YNL250W, strain rad50, stronger effect = lower value 0.988 | S. cerevisiae deletion strains, locus YNL271C, strain bni1, stronger effect = lower value 0.99 | S. cerevisiae deletion strains, locus YNL298W, strain CLA4, stronger effect = lower value 0.993 | S. cerevisiae deletion strains, locus YNL307C, strain MCK1, stronger effect = lower value 1 | S. cerevisiae deletion strains, locus YNL322C, strain KRE1 (second series), stronger effect = lower value 0.985 | S. cerevisiae deletion strains, locus YNL322C, strain KRE1, stronger effect = lower value 1.01 | S. cerevisiae deletion strains, locus YNR049C, strain mso1, stronger effect = lower value 0.995 | S. cerevisiae deletion strains, locus YNR052C, strain pop2, stronger effect = lower value 0.997 | S. cerevisiae deletion strains, locus YOL006C, strain TOP1, stronger effect = lower value 1.05 | S. cerevisiae deletion strains, locus YOL012C, strain htz1 0.91 | S. cerevisiae deletion strains, locus YOL147C, strain pex11, stronger effect = lower value 0.991 | S. cerevisiae deletion strains, locus YOR001W, strain rrp6, stronger effect = lower value 1 | S. cerevisiae deletion strains, locus YOR061W, strain CKA2, stronger effect = lower value 1.02 | S. cerevisiae deletion strains, locus YOR069W, strain VPS5, stronger effect = lower value 1.01 | S. cerevisiae deletion strains, locus YOR070C, strain gyp1, stronger effect = lower value 0.991 | S. cerevisiae deletion strains, locus YOR080W, strain dia2, stronger effect = lower value 0.986 | S. cerevisiae deletion strains, locus YOR083W, strain WHI5, stronger effect = lower value 1.01 | S. cerevisiae deletion strains, locus YOR106W, strain vam3, stronger effect = lower value 0.997 | S. cerevisiae deletion strains, locus YOR136W, strain idh2, stronger effect = lower value 0.989 | S. cerevisiae deletion strains, locus YOR144C, strain elg1, stronger effect = lower value 0.986 | S. cerevisiae deletion strains, locus YOR184W, strain ser1, stronger effect = lower value 1 | S. cerevisiae deletion strains, locus YOR231W, strain MKK1, stronger effect = lower value 1.02 | S. cerevisiae deletion strains, locus YOR265W, strain rbl2, stronger effect = lower value 0.99 | S. cerevisiae deletion strains, locus YOR270C, strain vph1, stronger effect = lower value 1.02 | S. cerevisiae deletion strains, locus YOR290C, strain snf2, stronger effect = lower value 0.987 | S. cerevisiae deletion strains, locus YOR316C, strain cot1, stronger effect = lower value 0.989 | S. cerevisiae deletion strains, locus YPL051W, strain arl3, stronger effect = lower value 0.983 | S. cerevisiae deletion strains, locus YPL055C, strain LGE1, stronger effect = lower value 1.03 | S. cerevisiae deletion strains, locus YPL078C, strain atp4, stronger effect = lower value 0.996 | S. cerevisiae deletion strains, locus YPL106C, strain sse1, stronger effect = lower value 0.94 | S. cerevisiae deletion strains, locus YPL240C, strain hsp82, stronger effect = lower value 1.01 | S. cerevisiae deletion strains, locus YPL241C, strain CIN2, stronger effect = lower value 1.01 | S. cerevisiae deletion strains, locus YPL256C, strain CLN2, stronger effect = lower value 1.01 | S. cerevisiae deletion strains, locus YPR119W, strain clb2, stronger effect = lower value 0.981 | S. cerevisiae deletion strains, locus YPR141C, strain kar3, stronger effect = lower value 0.984 | S. cerevisiae deletion strains, locus YPR163C, strain tif3, stronger effect = lower value 0.996 | S. cerevisiae deletion strains, locus YPR167C, strain met16, stronger effect = lower value 0.99 | S. cerevisiae deletion strains, strain wtn01, stronger effect = lower value 0.979 | S. cerevisiae strains, strain wild type, stronger effect = lower value 1.02
